Source: PubChem BioAssay AID1159580 (chemical genetic matrix, 2015)
Where “and” joins values, the source holds several entries; their conditions need not be identical. Identical values can stand only once. Hit rate of the full screen: of about 5,500 compounds, about 2,000 (36%) were called active. Inconclusive results (about 18%) are left out. No stated cut-off is given here; in the data, active means normalized growth mostly below about 0.91 (no sharp cut-off); inconclusive means no clear call, values can overlap the other calls; inactive means mostly above about 0.92. The list shows a part of the results.

Experiment: chemical genetic growth profiling, strain panel (AID 1159580);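 further: tested at 20 µM; growth read once vehicle control cultures reached saturation at 30 °C; 1 = growth at the plate median or of vehicle wells; lower values mean less growth of the strain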
Settings: growth OD
[1] = S. cerevisiae deletion strains, locus YBR021W, strain FUR4, hits give low values
[2] = S. cerevisiae deletion strains, locus YBR229C, strain ROT2, hits give low values
[3] = S. cerevisiae deletion strains, locus YCL029C, strain bik1, hits give low values
[4] = S. cerevisiae deletion strains, locus YDL035C, strain GPR1, hits give low values
[5] = S. cerevisiae deletion strains, locus YDL074C, strain BRE1, hits give low values
[6] = S. cerevisiae deletion strains, locus YDL101C, strain DUN1, hits give low values
[7] = S. cerevisiae deletion strains, locus YDL185W, strain tfp1, hits give low values
[8] = S. cerevisiae deletion strains, locus YDL192W, strain arf1, hits give low values
[9] = S. cerevisiae deletion strains, locus YDR101C, strain arx1, hits give low values
[10] = S. cerevisiae deletion strains, locus YDR150W, strain NUM1, hits give low values
[11] = S. cerevisiae deletion strains, locus YDR162C, strain NBP2, hits give low values
[12] = S. cerevisiae deletion strains, locus YDR318W, strain mcm21, hits give low values
[13] = S. cerevisiae deletion strains, locus YDR388W, hits give low values
[14] = S. cerevisiae deletion strains, locus YDR502C, strain sam2, hits give low values
[15] = S. cerevisiae deletion strains, locus YEL061C, strain CIN8, hits give low values
[16] = S. cerevisiae deletion strains, locus YER110C, hits give low values
[17] = S. cerevisiae deletion strains, locus YER155C, strain BEM2, hits give low values
[18] = S. cerevisiae deletion strains, locus YER167W, strain BCK2, hits give low values
[19] = S. cerevisiae deletion strains, locus YGL078C, strain dbp3, hits give low values
[20] = S. cerevisiae deletion strains, locus YGL086W, strain mad1, hits give low values
[21] = S. cerevisiae deletion strains, locus YGL248W, strain PDE1, hits give low values
[22] = S. cerevisiae deletion strains, locus YGR135W, strain pre9, hits give low values
[23] = S. cerevisiae deletion strains, locus YGR229C, strain SMI1, hits give low values
[24] = S. cerevisiae deletion strains, locus YGR252W, strain gcn5, hits give low values
[25] = S. cerevisiae deletion strains, locus YHR030C, strain SLT2, hits give low values
[26] = S. cerevisiae deletion strains, locus YHR079C, strain IRE1 (second series), hits give low values
[27] = S. cerevisiae deletion strains, locus YHR094C, strain hxt1, hits give low values
[28] = S. cerevisiae deletion strains, locus YHR129C, strain ARP1, hits give low values
[29] = S. cerevisiae deletion strains, locus YHR200W, strain rpn10, hits give low values
[30] = S. cerevisiae deletion strains, locus YIL066C, strain RNR3, hits give low values
[31] = S. cerevisiae deletion strains, locus YIL073C, strain SPO22, hits give low values
[32] = S. cerevisiae deletion strains, locus YIL125W, strain kgd1, hits give low values
[33] = S. cerevisiae deletion strains, locus YIR030C, strain dcg1, hits give low values
[34] = S. cerevisiae deletion strains, locus YJL095W, strain BCK1, hits give low values
[35] = S. cerevisiae deletion strains, locus YJL134W, strain LCB3, hits give low values
[36] = S. cerevisiae deletion strains, locus YJL168C, strain set2, hits give low values
[37] = S. cerevisiae deletion strains, locus YJL187C, strain SWE1 (second series), hits give low values
[38] = S. cerevisiae deletion strains, locus YJR043C, strain POL32, hits give low values
[39] = S. cerevisiae deletion strains, locus YKL009W, strain mrt4, hits give low values
[40] = S. cerevisiae deletion strains, locus YKL068W, hits give low values
[41] = S. cerevisiae deletion strains, locus YKL085W, strain MDH1 (second series), hits give low values
[42] = S. cerevisiae deletion strains, locus YKL085W, strain MDH1, hits give low values
[43] = S. cerevisiae deletion strains, locus YKR001C, strain vps1, hits give low values
[44] = S. cerevisiae deletion strains, locus YLR039C, strain RIC1, hits give low values
[45] = S. cerevisiae deletion strains, locus YLR058C, strain SHM2, hits give low values
[46] = S. cerevisiae deletion strains, locus YLR102C, strain apc9, hits give low values
[47] = S. cerevisiae deletion strains, locus YLR262C, strain YPT6, hits give low values
[48] = S. cerevisiae deletion strains, locus YLR268W, strain sec22, hits give low values
[49] = S. cerevisiae deletion strains, locus YLR330W, strain CHS5, hits give low values
[50] = S. cerevisiae deletion strains, locus YLR342W, strain FKS1 (second series), hits give low values
[51] = S. cerevisiae deletion strains, locus YLR371W, strain rom2, hits give low values
[52] = S. cerevisiae deletion strains, locus YLR418C, strain cdc73, hits give low values
[53] = S. cerevisiae deletion strains, locus YML016C, strain PPZ1, hits give low values
[54] = S. cerevisiae deletion strains, locus YML032C, strain rad52, hits give low values
[55] = S. cerevisiae deletion strains, locus YML124C, strain tub3, hits give low values
[56] = S. cerevisiae deletion strains, locus YMR078C, strain ctf18, hits give low values
[57] = S. cerevisiae deletion strains, locus YMR223W, strain ubp8, hits give low values
[58] = S. cerevisiae deletion strains, locus YMR307W, strain GAS1, hits give low values
[59] = S. cerevisiae deletion strains, locus YNL067W, strain RPL9B, hits give low values
[60] = S. cerevisiae deletion strains, locus YNL128W, strain TEP1, hits give low values
[61] = S. cerevisiae deletion strains, locus YNL153C, strain GIM3, hits give low values
[62] = S. cerevisiae deletion strains, locus YNL233W, strain BNI4, hits give low values
[63] = S. cerevisiae deletion strains, locus YNL250W, strain rad50, hits give low values
[64] = S. cerevisiae deletion strains, locus YNL271C, strain bni1, hits give low values
[65] = S. cerevisiae deletion strains, locus YNL298W, strain CLA4, hits give low values
[66] = S. cerevisiae deletion strains, locus YNL307C, strain MCK1, hits give low values
[67] = S. cerevisiae deletion strains, locus YNL322C, strain KRE1, hits give low values
[68] = S. cerevisiae deletion strains, locus YNR052C, strain pop2, hits give low values
[69] = S. cerevisiae deletion strains, locus YOL012C, strain htz1
[70] = S. cerevisiae deletion strains, locus YOL147C, strain pex11, hits give low values
[71] = S. cerevisiae deletion strains, locus YOR061W, strain CKA2, hits give low values
[72] = S. cerevisiae deletion strains, locus YOR069W, strain VPS5, hits give low values
[73] = S. cerevisiae deletion strains, locus YOR136W, strain idh2, hits give low values
[74] = S. cerevisiae deletion strains, locus YOR144C, strain elg1, hits give low values
[75] = S. cerevisiae deletion strains, locus YOR184W, strain ser1, hits give low values
[76] = S. cerevisiae deletion strains, locus YOR316C, strain cot1, hits give low values
[77] = S. cerevisiae deletion strains, locus YPR119W, strain clb2, hits give low values
[78] = S. cerevisiae deletion strains, locus YPR141C, strain kar3, hits give low values
[79] = S. cerevisiae deletion strains, locus YPR163C, strain tif3, hits give low values
[80] = S. cerevisiae deletion strains, locus YPR167C, strain met16, hits give low values
[81] = S. cerevisiae deletion strains, strain wtn01, hits give low values
[82] = S. cerevisiae strains, strain wild type, hits give low values
[83] = S. cerevisiae deletion strains, locus YPL241C, strain CIN2, hits give low values

Measured: normalized growth

COc1cc2c(cc1/C=C/C(=O)c1cc(OC)c(OC)cc1OC)OCO2
inactive: [1] 1.14 | [2] 0.968 | [3] 1.02 | [4] 1 | [5] 1.05 | [6] 0.994 | S. cerevisiae deletion strains, locus YDL134C, strain PPH21, hits give low values 1.01 | [7] 1 | [8] 1.01 | [9] 0.998 | [10] 1.02 | [11] 0.974 | [12] 1.01 | [13] 1.02 | [14] 1.02 | [15] 1 | [16] 1.02 | [17] 1.02 | [18] 1.03 | [19] 0.997 | [20] 1.01 | [21] 0.996 | [22] 1.01 | [23] 1.01 | [24] 1.08 | [25] 1.02 | [26] 1 | [27] 1.01 | [28] 1.02 | [29] 1.02 | [30] 1.01 | [31] 1.06 | [32] 1.03 | [33] 1.01 | [34] 1 | [35] 1.01 | [36] 1.01 | [37] 1 | [38] 1.02 | [39] 1.02 | [40] 1 | [41] 1 | [42] 1 | S. cerevisiae deletion strains, locus YKL190W, strain CNB1, hits give low values 0.994 | [43] 1.02 | [44] 0.994 | [45] 0.998 | [46] 1.02 | [47] 1.01 | [48] 1.02 | [49] 1.02 | [50] 1.06 | [51] 1.02 | [52] 1.04 | [53] 1.01 | [54] 1.02 | [55] 0.995 | [56] 1.03 | [57] 1.01 | S. cerevisiae deletion strains, locus YMR263W, strain SAP30, hits give low values 1 | [58] 1.21 | [59] 0.998 | [60] 0.996 | [61] 0.983 | [62] 1.02 | [63] 1.01 | [64] 1.01 | [65] 1.02 | [66] 1.03 | [67] 1.01 | [68] 1.01 | S. cerevisiae deletion strains, locus YOL006C, strain TOP1, hits give low values 1.27 | [69] 1.18 | [70] 1.01 | [71] 0.975 | [72] 1.01 | [73] 1.02 | [74] 1 | [75] 0.993 | [76] 1.04 | S. cerevisiae deletion strains, locus YPL055C, strain LGE1, hits give low values 1.05 | [77] 1.01 | [78] 1.01 | [79] 1.01 | [80] 1.01 | [81] 1.01 | [82] 1.01

COc1cc2c(cc1-c1cc3cc4ccoc4cc3oc1=O)OCO2
active: [1] 1.31 [resistant] | [17] 1.11 [resistant] | [27] 1.16 [resistant] | [39] 1.19 [resistant] | [51] 1.18 [resistant] | [58] 1.57 [resistant] | [67] 1.16 [resistant] | [76] 1.17 [resistant]
inactive: [2] 0.995 | [3] 0.965 | [4] 1.01 | [5] 1 | [6] 0.98 | [7] 0.97 | [8] 1.01 | [9] 0.981 | [10] 0.991 | [11] 0.977 | [12] 0.973 | [13] 0.965 | [14] 0.95 | [15] 1.01 | [16] 0.97 | [18] 1.02 | [19] 0.997 | [20] 1.01 | [21] 0.977 | S. cerevisiae deletion strains, locus YGR078C, strain PAC10, hits give low values 0.993 | [22] 0.993 | [24] 1.16 | [25] 0.984 and 1 | [26] 0.979 | S. cerevisiae deletion strains, locus YHR079C, strain IRE1, hits give low values 1.01 | [28] 1.01 | [29] 0.972 | [30] 0.973 | [31] 0.902 | [32] 0.984 | [33] 0.989 | [34] 0.979 and 1 | [35] 0.973 | [36] 1.01 | [37] 0.98 | [38] 1.01 | S. cerevisiae deletion strains, locus YJR066W, strain TOR1, hits give low values 0.942 | [40] 1.02 | [41] 1.05 | [42] 1.05 | [43] 1.01 | [44] 0.954 | [45] 0.973 | [46] 0.997 | S. cerevisiae deletion strains, locus YLR113W, strain HOG1, hits give low values 0.996 | [47] 1.19 | [48] 0.95 | [49] 0.983 | [50] 0.993 | [52] 0.915 | [53] 0.982 | [54] 0.983 | [55] 0.975 | [56] 0.984 | [57] 0.999 | [59] 0.968 | [60] 1.01 | S. cerevisiae deletion strains, locus YNL183C, strain NPR1, hits give low values 0.925 | [62] 1 | [63] 0.975 | [64] 0.991 | [65] 1 | [66] 0.944 | [68] 1.03 | [69] 1.22 | [70] 0.992 | [71] 0.971 | [72] 0.977 | [73] 0.987 | [74] 0.981 | [75] 0.907 | S. cerevisiae deletion strains, locus YOR231W, strain MKK1, hits give low values 1.07 | [83] 0.984 | S. cerevisiae deletion strains, locus YPL256C, strain CLN2, hits give low values 1.01 | [77] 0.966 | [78] 1.02 | [79] 0.969 | [80] 0.995 | [81] 0.972 | [82] 1.01

CCCCN1CCC(COC(=O)c2cc(Cl)c(N)c3c2OCCO3)CC1
inactive: S. cerevisiae deletion strains, locus YAL013W, strain DEP1, hits give low values 0.976 | S. cerevisiae deletion strains, locus YAL040C, strain CLN3, hits give low values 0.973 | S. cerevisiae deletion strains, locus YCL061C, strain MRC1 (second series), hits give low values 0.987 | [10] 0.997 | S. cerevisiae deletion strains, locus YDR363W, strain ESC2, hits give low values 0.968 | S. cerevisiae deletion strains, locus YER002W, strain NOP16, hits give low values 0.987 | [23] 0.966 | [58] 0.989 | [60] 0.991 | [61] 0.996 | S. cerevisiae deletion strains, locus YNL175C, strain NOP13, hits give low values 1 | S. cerevisiae deletion strains, locus YNL197C, strain WHI3, hits give low values 0.991 | S. cerevisiae deletion strains, locus YNL224C, strain SQS1, hits give low values 1.01 | [67] 0.982 | S. cerevisiae deletion strains, locus YOR083W, strain WHI5 (second series), hits give low values 0.989 | [83] 0.993
